# According to the supplement of paper PMC6607015:
# Where a name gives a salt, the structure may show the parent alone.
# Legend:
# Conditions in all cases: compound concentration in added solution (µM; 5 µl added to 20 µl cells): 10; 18 h
# A431 [1] = experiment: LBPA endosome anti-LBPA integrated intensity (sum per cell), Z-score; higher = more LBPA staining
# Procedure, shortened: (§1)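 The data are Z-scores, normalised in AcuityXpress, of integrated LBPA or filipin intensity in each cell, either whole-cell or restricted to LBPA endosomes. HeLa MZ or A431 cells, 3,500 per well in 20 µl, were seeded onto 5 µl of 10 µM compound solution in duplicate 384-well plates and incubated 18 h. Fixed cells were stained and imaged, with intensities extracted by MetaXpress segmentation.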
# HeLa MZ [2] = experiment: as above
# Procedure, shortened: as §1
# A431 [3] = experiment: whole-cell filipin (free cholesterol) integrated intensity, Z-score; higher = more cholesterol staining
# Procedure, shortened: as §1
# HeLa MZ [4] = experiment: as above
# Procedure, shortened: as §1
# A431 [5] = experiment: filipin (cholesterol) integrated intensity within LBPA endosomes, Z-score; higher = more cholesterol in LBPA endosomes
# Procedure, shortened: as §1
# HeLa MZ [6] = experiment: as above
# Procedure, shortened: as §1
SMILES,LBPA endosome anti-LBPA integrated intensity (z-score) (A431 [1]),LBPA endosome anti-LBPA integrated intensity (z-score) (HeLa MZ [2]),whole-cell filipin (z-score) (A431 [3]),whole-cell filipin (z-score) (HeLa MZ [4]),filipin (z-score) (A431 [5]),filipin (z-score) (HeLa MZ [6])
Cc1cc(NS(=O)(=O)c2ccc(N)cc2)no1 [Sulfamethoxazole],-0.371,-0.141,-0.446,-0.158,-0.446,-0.3
NC1CCN(c2c(F)cc3c(=O)c(C(=O)O)cn(C4CC4)c3c2Cl)C1 (stereo unspecified) [Clinafloxacin],-0.36,0.512,-0.328,-0.333,-0.437,-0.286
CC(COc1ccccc1)NC(C)C(O)c1ccc(O)cc1 (stereo unspecified) [Isoxsuprine hydrochloride],-0.187,0.869,-0.214,-0.465,-0.444,-0.378
CC(C)Cc1ccc([C@H](C)C(=O)O)cc1 [S-(+)-ibuprofen],-0.498,-0.256,-0.555,-0.301,-0.443,-0.51
CC(C)(C)NC(=O)[C@@H]1C[C@@H]2CCCC[C@@H]2CN1C[C@@H](O)[C@H](Cc1ccccc1)NC(=O)[C@H](CC(N)=O)NC(=O)c1ccc2ccccc2n1 [Saquinavir mesylate],0.938,0.684,1.12,0.276,0.903,0.906
CCN(CC)CCOC(=O)C1(C2CCCCC2)CCCCC1 [Dicyclomine hydrochloride],-0.0951,0.203,0.137,-0.144,0.0207,0.0362
CNCCCC1c2ccccc2C=Cc2ccccc21 [Protriptyline hydrochloride],2.36,2.29,1.72,0.684,2.34,2.5
COc1ccc2c(c1)C(=O)N(CCc1ccc(S(=O)(=O)NC(=O)NC3CCCCC3)cc1)C(=O)C2(C)C [Gliquidone],-0.483,0.216,-0.152,-0.511,-0.531,-0.598
Cc1ccc(S(=O)(=O)NC(=O)NN2CC3CCCC3C2)cc1 (stereo unspecified) [Gliclazide],-0.621,-1.17,-0.806,-0.679,-0.555,-0.64
OCCOCCN1CCN(C(c2ccccc2)c2ccc(Cl)cc2)CC1 (stereo unspecified) [Hydroxyzine dihydrochloride],0.255,0.53,0.266,-0.465,0.492,0.489
O=C(O)Cc1sc(-c2ccccc2)nc1-c1ccc(Cl)cc1 [Fentiazac],-0.661,-1.44,-0.809,-0.504,-0.591,-0.756
NS(=O)(=O)c1cc2c(cc1Cl)N=C(CSCc1ccccc1)NS2(=O)=O [Benzthiazide],-0.596,-0.997,-0.0125,-0.328,-0.513,-0.593
Cc1ccc(-c2cc(C(F)(F)F)nn2-c2ccc(S(N)(=O)=O)cc2)cc1 [Celecoxib],-0.0813,0.702,0.406,0.113,-0.205,-0.22
Cc1cccc(C)c1NC(=O)CN1CCN(CCCC(c2ccc(F)cc2)c2ccc(F)cc2)CC1 [Lidoflazine],3.2,1.66,1.3,0.566,2.57,2.52
Nc1ccc(C(=O)O)c(O)c1 [4-aminosalicylic acid],-0.488,-0.439,-0.159,-0.434,-0.444,-0.569
CC(C)(C)NCC(O)COc1cccc2c1CC(O)C(O)C2 (stereo unspecified) [Nadolol],-0.438,0.289,-0.0909,0.44,-0.44,-0.157
C[C@H](N)[C@H](O)c1cccc(O)c1 [Metaraminol bitartrate],-0.242,-0.0318,-0.347,-0.355,-0.416,-0.505
CO[C@@]1(NC(=O)C(C(=O)O)c2ccc(O)cc2)C(=O)N2C(C(=O)O)=C(CSc3nnnn3C)CO[C@@H]21 (stereo partly specified) [Moxalactam disodium salt],-0.477,0.127,-0.129,0.413,-0.413,-0.25
NC(=O)NC1NC(=O)NC1=O (stereo unspecified) [Allantoin],-0.71,-1.01,-1.02,-0.573,-0.456,-0.604
CC(=O)N1CCN(c2ccc(OCC3COC(Cn4ccnc4)(c4ccc(Cl)cc4Cl)O3)cc2)CC1 (stereo unspecified) [Ketoconazole],1.81,1.94,3.72,3.7,3.52,4.06
CN1CCC(=C2c3ccccc3C=Cc3ccccc32)CC1 [Cyproheptadine hydrochloride],2.41,0.629,1.01,-1.18,2.25,0.976
O=C(NCCNCC(O)COc1ccc(O)cc1)N1CCOCC1 (stereo unspecified) [Xamoterol hemifumarate],-0.337,-0.849,-0.403,-0.263,-0.407,-0.533
CN1Cc2c(N)cccc2C(c2ccccc2)C1 (stereo unspecified) [Nomifensine maleate],-0.419,0.114,-0.627,-0.396,-0.47,-0.516

SMILES,LBPA endosome anti-LBPA integrated intensity (z-score) (A431 [1]),LBPA endosome anti-LBPA integrated intensity (z-score) (HeLa MZ [2]),whole-cell filipin (z-score) (A431 [3]),whole-cell filipin (z-score) (HeLa MZ [4]),filipin (z-score) (A431 [5]),filipin (z-score) (HeLa MZ [6])
COc1ccc2c(c1)c(CC(=O)OCC(=O)O)c(C)n2C(=O)c1ccc(Cl)cc1 [Acemetacin],-0.545,-0.702,-1.02,-0.542,-0.556,-0.644
CC(Cc1cccc(C(F)(F)F)c1)NCCOC(=O)c1ccccc1 (stereo unspecified) [Benfluorex hydrochloride],-0.077,-0.59,-0.118,0.0685,-0.352,-0.573
Cc1ccc(-c2ncc(Cl)cc2-c2ccc(S(C)(=O)=O)cc2)cn1 [Etoricoxib],-0.471,-1.03,-0.752,-0.603,-0.543,-0.516
CC(=O)O[C@]1(C(C)=O)CC[C@H]2[C@@H]3C=C(Cl)C4=CC(=O)[C@@H]5C[C@@H]5[C@]4(C)[C@H]3CC[C@@]21C [Cyproterone acetate],-0.264,0.704,0.568,0.591,0.113,0.108
c1ccc(CN(CC2=NCCN2)c2ccccc2)cc1 [Antazoline hydrochloride],-0.107,0.686,-0.0849,0.249,-0.0343,0.301
CS(=O)(=O)Nc1ccc([N+](=O)[O-])cc1Oc1ccccc1 [Nimesulide],-0.535,-0.741,-0.718,-0.259,-0.551,-0.716
c1ccc([C@H]2CN3CCSC3=N2)cc1 [Levamisole hydrochloride],-0.398,0.59,-0.758,-0.886,-0.52,-0.182
C=CC1=C(C(=O)O)N2C(=O)[C@@H](NC(=O)/C(=N\O)c3csc(N)n3)[C@H]2SC1 [Cefdinir],-0.422,-0.414,-0.315,-0.322,-0.385,-0.46
CC1(C)O[C@@H]2C[C@H]3[C@@H]4C[C@H](F)C5=CC(=O)C=C[C@]5(C)[C@H]4[C@@H](O)C[C@]3(C)[C@]2(C(=O)CO)O1 [Flunisolide],-0.32,-1.26,-0.035,-0.18,-0.256,-0.365
NC[C@@H]1O[C@H](O[C@H]2[C@@H](O)[C@H](O[C@@H]3[C@@H](O)[C@H](N)C[C@H](N)[C@H]3O[C@H]3O[C@H](CO)[C@@H](O)[C@H](O)[C@H]3N)O[C@@H]2CO)[C@H](N)[C@@H](O)[C@@H]1O [Paromomycin sulfate],-0.396,-0.465,-0.35,-0.208,-0.425,-0.447
CC[N+](CC)(CC)CCC(O)(c1ccccc1)C1CCCCC1 (stereo unspecified) [Tridihexethyl chloride],-0.607,-0.578,-0.338,-0.512,-0.437,-0.697
C[C@]12C=CC(=O)C=C1CC[C@@H]1[C@@H]2C(=O)C[C@@]2(C)[C@H]1CC[C@]2(O)C(=O)CO [Prednisone],-0.485,-0.977,-0.505,0.0271,-0.452,-0.412
CCCCOc1ccc(CC(=O)NO)cc1 [Bufexamac],-0.196,-0.501,-0.337,-0.569,-0.313,-0.483
Nc1nc(=O)c2c([nH]1)NC[C@@H](CNc1ccc(C(=O)N[C@@H](CCC(=O)O)C(=O)O)cc1)N2C=O [Folinic acid calcium salt],-0.476,-0.265,-0.437,-0.13,-0.451,-0.42
NC1CCN(c2nc3c(cc2F)c(=O)c(C(=O)O)cn3-c2ccc(F)cc2F)C1 (stereo unspecified) [Tosufloxacin hydrochloride],-0.551,-1.59,-0.466,-1.51,-0.679,-0.966
N=C(N)N1CCc2ccccc2C1 [Debrisoquin sulfate],-0.566,-0.193,-0.719,-0.695,-0.556,-0.606
Cc1cc(-n2c(=O)[nH]c(=O)n(C)c2=O)ccc1Oc1ccc(SC(F)(F)F)cc1 [Toltrazuril],-0.328,0.612,-0.109,0.0439,-0.337,-0.457
NCC[C@H](O)C(=O)N[C@@H]1C[C@H](N)[C@@H](O[C@H]2O[C@H](CN)[C@@H](O)[C@H](O)[C@H]2O)[C@H](O)[C@H]1O[C@H]1O[C@H](CO)[C@@H](O)[C@H](N)[C@H]1O [Amikacin hydrate],-0.71,-0.821,-1.06,-0.44,-0.672,-0.666
CCC(=O)O[C@]1(C(=O)SCF)[C@H](C)C[C@H]2[C@@H]3C[C@H](F)C4=CC(=O)C=C[C@]4(C)[C@@]3(F)[C@@H](O)C[C@@]21C [Fluticasone propionate],-0.0811,0.00943,0.193,-0.0272,-0.0798,-0.437
CCN1CCN(C(=O)N[C@@H](C(=O)N[C@@H]2C(=O)N3[C@@H]2SC(C)(C)[C@@H]3C(=O)O)c2ccccc2)C(=O)C1=O [Piperacillin sodium salt],-0.232,-0.383,-0.0934,-0.425,-0.285,-0.478
CC(C)CC(=O)N[C@H](C(=O)N[C@H](C(=O)N[C@@H](CC(C)C)[C@@H](O)CC(=O)N[C@@H](C)C(=O)N[C@@H](CC(C)C)[C@@H](O)CC(=O)O)C(C)C)C(C)C [Pepstatin A],-0.604,-1.38,-0.841,-0.484,-0.569,-0.589
CC(C(=O)O)c1ccc2c(c1)[nH]c1ccc(Cl)cc12 (stereo unspecified) [Carprofen],-0.569,-1.21,-0.098,-0.307,-0.398,-0.538
CN1CCC(=C2c3ccccc3Sc3ccccc32)CC1 [Pimethixene maleate],2.35,1.97,0.776,-0.782,1.82,0.962
